The source of these data is PubChem BioAssay AID488789 (Broad Institute, 2010).

Potency and affinity values are given separately. Records with an inconclusive call do not appear. Where a call stands in place of a potency, no number is given. Activity calls are given as the source filed them.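 How the source made its calls: active means samples whose fitted half-maximal inhibition concentration is no more than ten times the top valid dose tested; inconclusive means flat response between -70 and -30, or invalid curve fit; inactive means flat within 30 of zero, potency above limit, or signal rising.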

In this experiment the target is Trypsin (Sus scrofa) (UniProt P00761). The experiment in a line: trypsin protease activity blockade – biochemical, quenched peptide fluorescence, cherry-pick, selectivity assay for Rce1 protease inhibitor project, dose response (AID 488789).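 Further: more negative means stronger trypsin inhibition.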 The conditions noted are these: porcine trypsin, quenched peptide cleavage fluorescence; series mostly up to 10 µM.
Chain of Trypsin (Sus scrofa) (P00761 whole entry, looked up): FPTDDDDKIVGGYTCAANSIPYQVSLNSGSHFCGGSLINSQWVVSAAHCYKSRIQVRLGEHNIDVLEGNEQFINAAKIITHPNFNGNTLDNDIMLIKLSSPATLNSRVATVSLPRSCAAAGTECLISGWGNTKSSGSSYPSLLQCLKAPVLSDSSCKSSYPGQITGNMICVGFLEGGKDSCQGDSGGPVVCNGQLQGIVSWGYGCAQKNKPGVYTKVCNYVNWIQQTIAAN
For the molecule `CC(C)C[C@H](NC(=O)c1nc[nH]c1C(=O)N1CCNCC1)C(=O)OCc1ccccc1`, the call was inactive.
In the case of `COc1ccccc1NC(=O)CN(c1ccc(C23CC4CC(CC(C4)C2)C3)cc1)S(C)(=O)=O`, the result was inactive.
With `Cc1cc(C)cc(Nc2nc(-c3ccc(S(=O)(=O)N4CCCC4)cc3)cs2)c1` the entry was “inactive”; with `CCOC(=O)c1ccc(NC(=O)N2CCN(Cc3ccccc3)CC2)cc1`, “inactive”; with `c1ccc(Nc2cccc(Nc3ccccc3)n2)cc1`, “inactive”.
With `Cc1nc(SC(C(=O)c2ccccc2)c2ccccc2)nc2ccccc12` (configuration not stated) the entry was “inactive”; with `CCOC(=O)C1=C(C)OC(N)=C(C#N)C1c1cc2c(cc1[N+](=O)[O-])OCO2` (configuration not stated), “inactive”; with `CCO[C@H]1OC(C(=O)Nc2ccccc2)=C[C@@H](c2csc3ccccc23)[C@@H]1CCCO`, “inactive”.
With `NC(=O)CSC1=Nc2ccccc2C2=NC(c3ccccc3)C(=O)N12` (configuration not stated) the entry was “inactive”.
Regarding `CCN(CC)c1ccc(/C=N/NC(=O)C(O)(c2ccccc2)c2ccccc2)o1`, the molecule was called inactive.
The entry for `COc1cc(OC)cc(-c2ncc3ccccn23)c1` is “inactive”.
Turning to `Cc1cc(C)c2cc(C#N)c(NCCCNC(=O)CCC(=O)O)nc2c1`, the outcome was inactive.
For `O=c1c(-c2ccccc2)c(O)c2ccccc2n1-c1ccccc1`, the molecule was called inactive.
With `c1coc(-c2ccnc3ncnn23)c1` the entry was “inactive”.
The entry for `COc1ccc(-c2cc(C(F)(F)F)nc(SCC(=O)N(C)Cc3cn(C)nc3C)n2)cc1OC` is “inactive”; for `COc1ccccc1-n1c(-c2ccccc2)c[nH]c1=S` it is “inactive”.
As to `COC(C[C@@H]1O[C@@H]1C(=O)[C@@H](C)OCc1ccccc1)OC`, the outcome was inactive.
With `Cc1cccc(N2CCc3c2nc2ccc(Br)cc2c3N)c1` the entry was “inactive”; with `COC(C/C=C\C(=O)[C@H](C)OCc1ccccc1)OC`, “inactive”; with `O=C(COc1ncnc2cc([N+](=O)[O-])ccc12)NC(=O)NC1CCCCC1`, “inactive”.
Consider `CCOc1ccc(-n2c(SCc3ccc([N+](=O)[O-])cc3)nnc2-c2ccc(OC)cc2)cc1`, for which the call was inactive.
With `CC(Cc1cccs1)NC(=O)Nc1ccc([N+](=O)[O-])cc1` (configuration not stated) the entry was “inactive”; with `Cc1cccc(N2C(=O)c3cccc4c(N5CCCCC5)c([N+](=O)[O-])cc(c34)C2=O)c1C`, “inactive”; with `O=C(Nc1ccc(S(=O)(=O)Nc2ccccc2)cc1)C1COc2ccccc2O1` (configuration not stated), “inactive”.
With `CCN(Cc1ccccc1)S(=O)(=O)c1ccc(C(=O)N(CCCN(C)C)c2nc3c(C)c(C)ccc3s2)cc1` the entry was “inactive”.
The entry for `Cc1cc(C(=O)N/N=C/c2c3ccccc3cc3ccccc23)n[nH]1` is “inactive”; for `Cc1nn(CCC(=O)O)c2nc(-c3cccnc3)cc(C(F)(F)F)c12` it is “inactive”.
`Cc1ccccc1NS(=O)(=O)c1ccc(C(=O)NCC(c2ccccc2)N(C)C)cc1` (configuration not stated): the outcome was inactive.
With `Cc1cc(C(=O)N[C@H](c2ccccc2)[C@@]2(C)C[C@@H]2[C@@H](C)C(=O)Nc2ccc3ccccc3c2)n(C)n1` the entry was “inactive”.
Take `CCCCCc1ccc(OCCOCCn2c[n+](C)c3ccccc32)c(CCCCC)c1`: the result was inactive.
The entry for `COc1ccc(OC)c(NC(=O)c2cc3oc4ccccc4c3cc2O)c1` is “inactive”.
With `O=C(c1cc(-c2ccccc2)nc2ccccc12)N1CCN(c2ccccn2)CC1` the entry was “inactive”; with `COc1ccc(/C=N/NC(=O)c2ccc(Cl)cc2)cc1COC(C)=O`, “inactive”; with `O=C(COC(=O)c1ccc(S(=O)(=O)N2CCCC2)cc1)NCc1ccccc1`, “inactive”.
The entry for `CCN(CC)CCN(C(=O)c1ccc2ccccc2c1)c1nc2cc3c(cc2s1)OCO3` is “inactive”.
With `CN1CCN(Cc2c(C(=O)N/N=C/c3cccc(Br)c3)nnn2-c2nonc2N)CC1`, the call was inactive.
The entry for `O=C(Nc1cc(Cl)cc(Cl)c1)c1coc(=O)c(Br)c1` is “inactive”.
